This is an account of results in PubChem BioAssay (NCATS).

The test system of one assay is CRL-7250. In words: Cytotoxic Profiling of Annotated Libraries Using Quantitative High-Throughput Screening (AID 1296008). For max response: % is set by controls: 0 for no effect and ±100 for the full control effect. Note: potency is the fitted concentration of half-maximal effect. The settings on record: Five cell lines viability, CellTiter-Glo ATP luminescence, 48-72 h; max response: stronger effect = lower value. In short, it runs like this:
(§1)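 Cells exposed to compounds for 48 or 72 hr at 37 degrees Celsius. Viability read as ATP-coupled luminescence with CellTiter-Glo after 10 min at room temperature.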

The subject of assay [1] is HaCat. The assay is described as above. The settings on record: Five cell lines viability, CellTiter-Glo ATP luminescence, 48-72 h; max response: stronger effect = lower value. A digest of the protocol:
as §1

A further assay has as its system KB-3-1. Described as above. The note with it: Five cell lines viability, CellTiter-Glo ATP luminescence, 48-72 h; max response: stronger effect = lower value. A digest of the protocol: as §1
The next assay relates to NIH3T3. The description is as above. The note with it: Five cell lines viability, CellTiter-Glo ATP luminescence, 48-72 h; max response: stronger effect = lower value. A digest of the protocol: as §1
For the next assay, the system named is HEK293. The description is as above. The settings on record: Five cell lines viability, CellTiter-Glo ATP luminescence, 48-72 h; max response: stronger effect = lower value. A digest of the protocol:
as §1

A further assay concerns HEK293T. In words: qHTS assay to identify novel small-molecules to repurpose for Merkel cell carcinoma treatment (AID 1296009). The note with it: MCC and control cell lines, CellTiter-Glo viability, 72 h; at 44.8 µM (top of the series) unless noted. A digest of the protocol: (§2)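 Dose-response viability screen; 72 hr exposure at 37 degree celsius; CellTiter-Glo added, 10 min room temperature, luminescence read; RLUs scaled between no-cell and DMSO wells.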

For assay [2], the system named is HACAT. The assay is described as above. The note with it: MCC and control cell lines, CellTiter-Glo viability, 72 h; series mostly up to 44.8 µM. A digest of the protocol: as §2

The structures appear in SMILES notation. Records with an inconclusive call do not appear. Unmarked numbers belong to inactive results. Calls of active or inactive are those of the source. Calls come from the whole dose curve; as a rule, active = well fitted inhibition curve with a large enough effect; inconclusive = small, poorly fitted or top-dose-only effect; inactive = flat fitted curve, though single readings scatter.
Note: nearly all actives have a fitted effect of over 60% in size.

Turning to `CC1(C=O)CC[C@]2(C(=O)O[C@@H]3O[C@H](CO)[C@@H](O)[C@H](O)[C@H]3O)CC[C@]3(C)C(=CCC4[C@@]5(C)C[C@H](O)[C@H](O[C@@H]6OC[C@@H](O)[C@H](O)[C@H]6O)[C@@](C)(CO)C5CC[C@]43C)C2C1` (stereo partly specified), the max response in the assay with CRL-7250 was -5.25%; with HaCat [1] it was -0.307%; in the assay with NIH3T3 it was -1.18%. The result in the assay with KB-3-1 was inactive.
As to `O=C1CCC=CC1(O)C(=O)OCc1ccccc1O[C@@H]1O[C@H](CO)[C@@H](O)[C@H](O)[C@H]1O` (stereo partly specified), the max response in the assay with CRL-7250 was -18.5%; in the assay on HaCat [1] it was -22.3%; in the assay on KB-3-1, -1.56%; in the assay with NIH3T3, -27.2%.
For `CC1(C)C[C@H](O)C[C@@]2(C)OC(=O)C=C12`, the results for the max response in the assay on CRL-7250 and with NIH3T3 were 1.12% and 2.91%, respectively. In addition, the outcome in the assay on HEK293 and in the assay on KB-3-1 was inactive. The outcome in the assay with HEK293T is “inactive [at 92 µM]”.
Turning to `COc1ccc(CN2C(=O)C(=O)c3cc(S(=O)(=O)N4CCC[C@H]4COc4cccnc4)ccc32)cc1`, the outcome with CRL-7250, in the assay on HEK293, with KB-3-1, in the assay with NIH3T3 and in the assay on HEK293T was inactive.
With `Cc1ccc(C(=O)Nc2noc3ccccc23)cc1`, the Potency in the assay with HEK293 was 18.4 µM (active). For the same compound, the max response in the assay with HaCat [1] is -29.9%. In the assay with KB-3-1, the outcome was inactive.
With `COc1ccc(C2=N[C@@H](c3ccc(Cl)cc3)[C@@H](c3ccc(Cl)cc3)N2C(=O)N2CCNC(=O)C2)c(OC(C)C)c1`, the max response with HEK293 was -29%; with HaCat [1] it was -13.8%; in the assay on KB-3-1, 6.36%.
For `C=C1C(=O)O[C@H]2C1[C@H](OC(=O)/C(=C/CO)COC(=O)/C(C)=C/CO)CC(=C)[C@@H]1CC(=O)[C@@H](C)[C@@H]12` (stereo partly specified), in the assay with HEK293, the Potency was 11.2 µM (active). The max response in the assay with HaCat [1] was -52.7%; with KB-3-1 it was -3.1%.
In the case of `COc1ncc(Nc2ncc([C@@H](C)N3CCN(S(C)(=O)=O)CC3)cc2-c2nc(C)nc(N)n2)cc1F`, the values for the Potency with HEK293, in the assay with HaCat [1] and in the assay on KB-3-1 were 0.259 µM (active), 0.058 µM (active) and 9.2 µM (active), respectively.
Turning to `CCCC(=O)NCCc1csc(-c2ccc(Cl)cc2)n1`, the Potency in the assay with HEK293 is 16.4 µM (active). Further, the values for the max response with HaCat [1] and in the assay with KB-3-1 were -70.2% and -24.2%, respectively.
Regarding `COc1cc(Br)c(S(=O)(=O)Nc2ccc(C(F)(F)F)c(O[C@@H]3CCN(C)C3)c2)cc1OC`, the max response in the assay with CRL-7250 was -0.0326%; in the assay on KB-3-1, -11.3%; in the assay on NIH3T3, -2.88%.
Regarding `C=C(C)C(=O)O[C@H]1CC2=CC(C/C(C)=C\[C@H]3OC(=O)C(=C)[C@H]13)OC2=O` (stereo partly specified), the Potency was 4.53 µM (active) in the assay on HEK293 and 12.8 µM (active) in the assay with HaCat [1]. Besides, the max response in the assay on KB-3-1 was -20.7%.
For `CCNC(=O)C1OC(n2cnc3c(N)nc(NCCc4ccc(CCC(=O)O)cc4)nc32)C(O)C1O` (stereo unspecified), the max response in the assay with CRL-7250 was -14.2%; in the assay with KB-3-1, -5.77%; in the assay with NIH3T3 it was -0.422%.
As to `O=C(O)[C@H](Cc1ccc(Nc2nccc3ccncc23)cc1)NC1=C(Br)C(=O)C12CCCCC2`, the max response in the assay on HEK293 is -11.7%. For the same compound, the outcome in the assay on HaCat [1] and in the assay with KB-3-1 was inactive.
Consider `CC(O)/C=C/C1(O)C(C)C(O[C@@H]2O[C@H](CO)[C@@H](O)[C@H](O)[C@H]2O)C(O)CC1(C)C` (stereo partly specified), for which the max response is 0.975% in the assay with CRL-7250 and -3.24% in the assay with KB-3-1. For the same compound, the outcome with NIH3T3 was inactive. For the same compound, in the assay on HEK293T, the outcome was “inactive [at 17.4 µM]”.
Take `CC(=O)N1CCN(C(=O)Cc2ccc(Nc3ncc(F)c(Nc4ccc(C(=O)Nc5ccccc5Cl)cc4)n3)cc2)CC1`: the results for the Potency in the assay on HEK293, in the assay on HaCat [1] and with KB-3-1 were 6.51 µM (active), 4.11 µM (active) and 5.17 µM (active), respectively.
For the compound `O=C1CCC(c2ccccc2)(C2CCN(Cc3ccc(I)cc3)CC2)C(=O)N1` (stereo unspecified), in the assay on HEK293, the Potency is 18.4 µM (active). Besides, the max response is -3.49% with HaCat [1] and -7.17% with KB-3-1.
On to `C=CC(=O)Nc1cccc(Nc2nc(Nc3ccc(N4CCN(C(C)=O)CC4)cc3OC)ncc2C(F)(F)F)c1`, for which the Potency in the assay on HEK293 was 6.51 µM (active); with HaCat [1], 2.91 µM (active); in the assay with KB-3-1, 11.6 µM (active).
For the compound `Nc1nc2c(ncn2[C@@H]2O[C@@H]3COP(=O)(O)O[C@H]3[C@H]2O)c(=O)[nH]1`, the max response with CRL-7250 was -1.98%. Further, the call in the assay on HaCat [1] and in the assay on KB-3-1 was inactive. The Potency entry with HACAT [2] was “inactive”.
Consider `COc1ncc(Nc2ncc([C@H](C)N3CCN(S(C)(=O)=O)CC3)cc2-c2nc(C)nc(N)n2)cc1F`, for which the Potency in the assay on HEK293 was 0.517 µM (active); in the assay with HaCat [1], 0.146 µM (active); in the assay on KB-3-1 it was 6.51 µM (active).
Take `COc1ccc(Cl)c(Nc2nc3ccccc3nc2NS(=O)(=O)c2cccc(NC(=O)C(C)(C)N)c2)c1`: the results for the max response in the assay on CRL-7250, with KB-3-1 and with NIH3T3 were -18.5%, -5.68% and -15.2%, respectively.
Turning to `COc1cc(OC)cc(C(=O)Nc2ccc(Cl)c(-c3nc4ccc(N(C)C)cc4[nH]3)c2)c1`, the compound was classed as inactive in the assay with CRL-7250 and in the assay on HaCat [1]. Moreover, the max response was 2.52% in the assay on KB-3-1 and -0.734% in the assay on NIH3T3. Moreover, in the assay with HACAT [2], the Potency entry was “inactive”.
As for `COC(=O)C[C@H]1C(C)(C)[C@H](OC(=O)C(C)C)[C@@]2(O)C(=O)[C@]1(C)C1CC[C@]3(C)C(CC(=O)O[C@H]3c3ccoc3)[C@]13O[C@@H]32` (stereo partly specified), the compound was called inactive in the assay on CRL-7250. The max response was 8.04% in the assay with KB-3-1 and 3.21% with NIH3T3.
As for `COC(=O)C1=CO[C@@H](O[C@@H]2O[C@H](CO)[C@@H](O)[C@H](O)[C@H]2O)[C@@H]2C(CO)=CC[C@]12O`, the max response in the assay with CRL-7250 is -2.05%; with KB-3-1, 9.91%; in the assay with NIH3T3, 1.93%. Besides, in the assay on HEK293T, the outcome is “inactive [at 17.4 µM]”.
With `COc1ccc(C(=O)C2CCN(CC(=O)N(Cc3nc4c(c(=O)[nH]3)COCC4)CC3CC3)CC2)cc1`, the max response is -4.04% in the assay on HEK293, -5.45% in the assay with HaCat [1] and 9.05% in the assay with KB-3-1.
Consider `CC1=CC(=O)[C@H]2C(C)(C)CCC[C@]2(C)[C@@]1(O)CO`, for which the max response in the assay with CRL-7250 is -8.81%; with KB-3-1 it was 7.19%; in the assay on NIH3T3, 3.55%.
